D2 PAM-1: potentiates the human D2 dopamine receptor allosterically; DiscoveRx D2 beta-arrestin cells, luminescence, 90 min; 100% = 57 uM dopamine signal; potentiation, % (concentration not given with the values); P14416; 0.23% of 360,000 active; in the data active = potentiation above about 50%
Target sequence (P14416 whole entry, looked up): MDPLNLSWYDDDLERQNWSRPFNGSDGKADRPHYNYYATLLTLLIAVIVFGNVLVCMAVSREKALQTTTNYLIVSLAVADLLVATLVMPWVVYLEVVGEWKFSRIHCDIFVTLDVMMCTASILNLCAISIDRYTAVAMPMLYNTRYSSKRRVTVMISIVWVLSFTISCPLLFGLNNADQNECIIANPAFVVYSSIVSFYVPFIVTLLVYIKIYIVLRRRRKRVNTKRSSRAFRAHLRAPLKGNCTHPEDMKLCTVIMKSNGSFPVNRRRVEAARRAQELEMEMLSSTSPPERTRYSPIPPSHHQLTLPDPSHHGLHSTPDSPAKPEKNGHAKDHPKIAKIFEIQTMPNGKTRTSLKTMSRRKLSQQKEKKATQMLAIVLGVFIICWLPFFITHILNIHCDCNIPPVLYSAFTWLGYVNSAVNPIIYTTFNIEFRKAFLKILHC
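PathHunter beta-arrestin assay in DiscoveRx D2 cells. Compounds were added with an EC20 of dopamine (50 nM final) for 90 min at 37 deg C. Luminescence was read 1 h after detection reagent, with 57 uM dopamine as the EC100 control.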
D2 PAM-2: positively modulates the human D2 dopamine receptor allosterically; potentiation, % at 10 µM; HEK293 T-REx D2, calcium flux, EC20 dopamine potentiation; P14416; 0.34% of 340,000 active; AID 485347;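 active = potentiation over 3 SD above the plate norm, cut at about 30% in these data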; note: 0% is about no effect
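Using a no-wash calcium dye in inducible, force-coupled HEK293 Trex cells expressing D2, we tracked fluorescence each second for 180 s after compound, then for 180 s after EC20 dopamine to detect augmented signalling.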
D2 antag: D2 dopamine receptor (human) antagonism. 2% of 340,000 active. inhibition, % at 10 µM. HEK293 TREx D2 cells, calcium flux, dopamine EC80. P14416. AID 485344; in the data active = inhibition above about 30%; inactive = below that, where a call was filed; note: 0% is about no effect
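Tetracycline-induced HEK293 T-REx cells expressing D2 force-coupled to calcium signalling were dye-loaded, exposed to compound for 180 s, then challenged with an EC80 of dopamine; calcium flux was followed kinetically for a further 180 s.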
D2 ag-1: D2 dopamine receptor (human) agonism. HEK293 T-REx D2 cells, calcium flux agonist mode. P14416. 0.53% of 340,000 active. activation, % at 2 µM;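 active = activation over 3 SD above normal in the single-dose calcium agonist read, cut at about 30% in these data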; note: 0% is about no effect
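Calcium-flux readout, 1 cycle/sec over 180 s following compound pin transfer, in inducible HEK293 Trex D2 cells (force-coupled); dopamine controls included. Positive calcium responses during this window marked compounds as potential agonists.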
D2 ag-2: activates the human D2 dopamine receptor; P14416; 0.084% of 360,000 active; DiscoveRx PathHunter D2 beta-arrestin, luminescence, 90 min; 100% = 57 uM dopamine signal; activation, % (concentration not given with the values); in the data active = activation above about 40%
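DiscoveRx PathHunter D2 beta-arrestin cells (2,100/well) attached overnight, then compound-stimulated 90 min at 37 C in HBSS/10 mM HEPES/0.1% Tween-20 buffer; beta-galactosidase complementation read by luminescence after 1 h at ambient temperature. Dopamine 57 uM final (EC100) as control.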
* = called active by the depositor; u = inconclusive; x = no result given. In the library only some 2.4% were active in any assay of this set; here they are far more common.

SMILES | D2 PAM-1 | D2 PAM-2 | D2 antag | D2 ag-1 | D2 ag-2
CC(=O)N1c2ccc(S(=O)(=O)NCC3CCC(C(=O)NCCC(C)C)CC3)cc2CC1C (stereo unspecified) | x | -12.8 | x | x | x
Cc1ccc(NC(=O)Cn2nc(C)c3nn(-c4ccc(Cl)cc4)c(C)c3c2=O)cc1F | x | 7.0 | x | x | x
O=C(O)c1n[nH]c2c1CCCC2 | -2.3 | 13.9 | 56.9* | -0.5 | -2.8
O=C(NCc1ccccc1C(F)(F)F)C1CC(c2cccc(F)c2)=NO1 (stereo unspecified) | -10.4 | 11.6 | 41.8* | 1.0 | -2.9
COC(=O)c1c(NC(=O)C(C)C)sc2c1C(C(=O)OC)CC2 (stereo unspecified) | -6.6 | 47.4* | 0.4 | 0.0 | -2.6
O=C1NCCN1c1ncc([N+](=O)[O-])s1 | 15.4 | -9.9 | 54.0* | 59.1* | 4.2
C/C(CC(=O)Nc1ccccn1)=N\NC(=O)c1ccccc1O | -13.3 | 3.3 | 46.9* | 2.6 | -6.4
CCN1CCCC1CNC(=O)c1cc2c(OC)cccc2[nH]1 (stereo unspecified) | -24.4 | x | x | x | -2.7
COc1ccc(-c2onc3ccc(Cl)cc23)cc1 | 103.7* | -3.0 | 4.5 | 0.7 | 12.9
CC(Cc1ccc(Cl)cc1)N1CCC(n2nccc2NC(=O)C2CCCC2)CC1 (stereo unspecified) | -6.8 | -13.9 | 31.1* | 1.4 | -1.3
COc1ccc(-c2nc(SCC(=O)NCc3nc4ccccc4n3C)n3[nH]c(=O)cc3n2)cc1 | x | -5.7 | x | -0.2 | x
CCC1CCCCN1CC(=O)c1c(C)[nH]c2cc(C)ccc12 (stereo unspecified) | -2.1 | -4.5 | 32.9* | 0.6 | 2.8
Cc1nc2c(C#N)c(C)[nH]n2c(=O)c1Cc1ccccc1 | -11.5 | 0.0 | 16.6 | 0.2 | -0.1
Cc1ccc(CN2CCCn3nc(C(=O)NCc4cc(C)ccc4C)cc3C2=O)cc1 | x | -4.9 | x | 0.3 | x
CCCN1CCC(=O)N(CCSc2ccccc2)CC1 | -51.7 | 1.5 | -39.1 | 0.3 | 1.8
O=C1CSc2ccc(S(=O)(=O)NCc3ccc(F)cc3)cc2N1 | 3.2 | -3.3 | 3.8 | 0.8 | 0.3
NC(=O)c1cc2ccccc2o/c1=N/NC(=O)c1cccc(Cl)c1 | 1.7 | 4.8 | 49.0* | -0.6 | -3.5
Cn1c(=O)c(=O)n(C)c2cc([N+](=O)[O-])c([N+](=O)[O-])cc21 | 54.0* | 6.7 | 14.4 | 1.6 | u
O=c1c(S(=O)(=O)c2ccccc2)cn(Cc2ccc(F)cc2)c2cc(N3CCCCC3)c(F)cc12 | x | -10.5 | x | 0.5 | x
N#CCC(=O)Nc1ccc(C(=O)OCC(=O)C23CC4CC(CC(C4)C2)C3)cc1 | -1.8 | 11.7 | -0.4 | 1.2 | -4.4
CCN(CC)C(=O)C(C)OC(=O)c1ccc(O)cc1 (stereo unspecified) | 3.1 | 12.1 | 30.3* | -0.2 | 0.7
O=C(OCC12CC3CC(CC(C3)C1)C2)c1ccc(NCc2cc(O)ccc2O)cc1 | 55.3* | x | x | x | u
CCOC(=O)NN1C(=O)c2ccccc2NC1c1ccccn1 (stereo unspecified) | -10.1 | x | 37.7* | 1.1 | -18.8
Clc1ccccc1N1CCN(Cc2ccc(Br)o2)CC1 | -14.2 | x | x | x | 0.7
COc1cccc(C(=O)N(c2ccc(OC)cc2OC)C2C=CS(=O)(=O)C2)c1 (stereo unspecified) | -6.9 | -6.1 | 30.5* | 0.0 | -2.3
SMILES | D2 PAM-1 | D2 PAM-2 | D2 antag | D2 ag-1 | D2 ag-2
O=C1S/C(=C/c2ccc(N3CCOCC3)o2)C(=O)N1Cc1ccc(F)cc1 | 1.9 | -8.8 | 4.1 | 20.5 | -1.7
CCCC(c1nnnn1C(C)(C)CC)N(Cc1ccco1)Cc1cc2ccc(OC)cc2[nH]c1=O (stereo unspecified) | -13.4 | 35.6* | -4.1 | 0.5 | -3.1
CCc1cccc(CC)c1-n1c(-c2cccnc2)n[nH]c1=S | -7.9 | -8.6 | 66.4* | 0.0 | -0.2
O=C(O)CN1C(c2ccccc2O)Nc2ccc(Br)cc2C1c1ccccc1 (stereo unspecified) | -10.5 | 2.5 | -4.9 | 0.4 | -0.4
O=C(CN1C(=O)COc2ccc(S(=O)(=O)Nc3ccccc3)cc21)Nc1cccc(Cl)c1 | x | -7.7 | x | 0.7 | x
O=C(Oc1ccc(Cl)cc1)N1CCCCC1 | -3.7 | 0.5 | 8.3 | -2.3 | -1.6
COc1ccccc1C(=O)Nc1cc2c(cc1N1CCOCC1)n(C)c(=O)n2C | x | 3.6 | x | 0.3 | x
COc1ccc(C(=O)Nc2nnc(S(=O)(=O)N(C)c3ccc(C)cc3)s2)cc1 | x | -8.5 | x | 2.6 | x
COc1ccc(NC(=O)Cn2c(=O)n(Cc3ccccc3Cl)c(=O)c3cc(OC)c(OC)cc32)cc1OC | x | 0.7 | x | -1.7 | x
COc1ccc(Nc2nc(CC(C)=O)ns2)cc1 | -5.3 | -2.8 | 9.6 | 0.9 | -2.2
CON/C=C(\C=Nc1ccc(Cl)cc1Cl)c1ncc(C(F)(F)F)cc1Cl | -3.4 | -5.5 | 19.4 | 0.7 | -2.0
CC1(C(=O)NNC(=O)c2cccc([N+](=O)[O-])c2)CC1(Br)Br (stereo unspecified) | -3.7 | -3.9 | 1.7 | 0.2 | 1.9
CCOc1ccc(CN2CCCC(CO)(Cc3ccc(F)cc3)C2)cc1 (stereo unspecified) | -21.3 | -17.7 | 68.1* | 0.5 | -0.9
O=C(c1cnn2cccnc12)N1CCN(Cc2ccc3c(c2)OCO3)CC1 | -5.0 | -3.7 | -5.5 | 17.7 | -1.7
Cc1ccccc1C(=O)Nc1ccc2nc(SCC(=O)N3CCc4ccccc43)sc2c1 | x | -7.0 | x | 4.6 | x
N/C(=N\OC(=O)c1ccc2c(c1)OCO2)c1cccc(Br)c1 | 106.3* | -3.6 | -2.4 | 0.2 | u
O=[N+]([O-])c1ccc(N2CCN(Cc3ccc([N+](=O)[O-])o3)CC2)cc1 | 5.8 | -8.0 | 18.7 | 0.7 | 10.8
CC(C)=C(C#N)c1nc2ccccc2s1 | -1.1 | -2.8 | -23.6 | 1.1 | -3.8
COc1ccc(OCc2cc(C(=O)N(C)CC3CCCCO3)no2)c(Cl)c1 (stereo unspecified) | -14.5 | -4.5 | 2.3 | -1.1 | -4.4
Cc1cc(NC(=O)N2CCC(CN3CCCCCC3)CC2)ccc1Br | x | -4.1 | x | -0.2 | x
Cc1ccc(NC(=O)c2cccc(S(C)(=O)=O)c2)cc1 | -8.7 | 1.7 | -2.7 | 1.0 | -2.4
CC(C)n1cnc2c(Nc3ccc(C(=O)O)cc3)nc(Cl)nc21 | 0.7 | 10.2 | -15.8 | -0.5 | -1.9
Cc1nc(C)c(-c2ccc(SCC(=O)Nc3ccc(Cl)c(Cl)c3)nn2)s1 | x | 9.7 | x | 0.4 | x
CCCCC[n+]1ccn(-c2nc3ccccc3nc2[N-]S(=O)(=O)c2ccc(C)cc2)c1 | -10.3 | -2.4 | 37.7* | 0.3 | -2.3
Cc1cccc2sc(NC(=O)C3CCCO3)nc12 (stereo unspecified) | -3.9 | -3.9 | 31.9* | -0.2 | -0.6
CCC1CN(C(=O)N2CCC(C(=O)NCCCc3ccccc3)CC2)c2ccccc2O1 (stereo unspecified) | x | -1.6 | x | 1.1 | x

Bioassay records as filed in PubChem BioAssay.
